According to the supplement of paper PMC3334620:
Over roughly 33,000 sequences, “E-score (-0.5 to 0.5)” has its median near -0.036; the highest 2% begin near 0.37. The sample as a whole holds a higher share of the highest values than the screen did.

Target: T1, Yer064c (UniProt P40041)
T1 sequence: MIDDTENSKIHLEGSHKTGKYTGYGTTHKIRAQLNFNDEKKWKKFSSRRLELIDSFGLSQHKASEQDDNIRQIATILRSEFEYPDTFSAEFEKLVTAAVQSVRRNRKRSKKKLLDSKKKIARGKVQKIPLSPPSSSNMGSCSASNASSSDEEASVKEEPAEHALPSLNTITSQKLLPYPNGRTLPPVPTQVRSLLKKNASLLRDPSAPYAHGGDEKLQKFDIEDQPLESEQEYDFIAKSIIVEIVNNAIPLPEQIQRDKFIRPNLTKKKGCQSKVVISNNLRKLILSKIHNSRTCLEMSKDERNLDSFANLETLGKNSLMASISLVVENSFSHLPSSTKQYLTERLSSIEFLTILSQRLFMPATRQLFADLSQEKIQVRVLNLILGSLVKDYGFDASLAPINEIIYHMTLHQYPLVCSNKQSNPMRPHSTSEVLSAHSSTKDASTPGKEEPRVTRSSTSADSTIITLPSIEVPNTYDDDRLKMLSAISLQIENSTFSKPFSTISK
Experiment: PBM E-score (8-mer binding enrichment) (E-score (-0.5 to 0.5)); higher = stronger / more preferred TF binding
Conditions: protein concentration: 200 nM; construct: GST-full length
In short: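 Universal all-10-mer Agilent arrays, fresh or stripped once, were converted to double-stranded form by primer extension. GST-tagged yeast transcription factors from PURExpress in vitro transcription/translation, full-length or DNA-binding domain only, were applied at about 100-200 nM and detected with fluorescent anti-GST. After masliner normalisation, the Universal PBM Analysis Suite scored each ungapped eight-base word together with its reverse complement by E-score.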

| Sequence | PBM E-score |
| --- | --- |
| CCGACAGC | -0.394 |
| AGTCGCCA | 0.356 |
| CTCAGTGA | 0.235 |
| CCATAGCC | -0.0772 |
| CGTCAGGC | -0.19 |
| AGAGTCCC | 0.0408 |
| ATACTCAC | 0.312 |
| AGCCGAGA | 0.0772 |
| ATACCCGA | -0.0409 |
| GAGACTGA | 0.28 |
| AGTCACTG | 0.457 |
| CGTGATTA | 0.393 |
| ATCCCACG | 0.07 |
| CTAAGTCA | 0.449 |
| ATTCATGG | 0.224 |
| ATCCGTTG | -0.037 |
| ACTCAAGG | 0.29 |
| GCAGAACC | -0.118 |
| CAAGACTC | 0.429 |
| AGCTTTCA | -0.0821 |
| GAGGACAC | -0.221 |
| ACTCAGCC | 0.335 |
| ACATGACT | 0.48 |
| CATGATAA | 0.12 |
| CCTTTACC | -0.149 |
| GCTGACTA | 0.467 |

| Sequence | PBM E-score |
| --- | --- |
| ACAGCGAC | 0.00958 |
| GAGTCGCC | 0.439 |
| AAATCCCA | -0.203 |
| GAGTCAAC | 0.474 |
| TCCACAAA | 0.0257 |
| AATCAGAT | 0.329 |
| ACCCTGAC | 0.158 |
| TGTCCAAA | -0.0925 |
| AACTGGCT | -0.28 |
| ATGATTAG | 0.438 |
| AATCATCT | 0.453 |
| CATTCGAA | 0.0908 |
| GCAACTGC | -0.0982 |
| AATGGGCT | -0.041 |
| CAAGCGAC | -0.0326 |
| CAGTCGCC | 0.254 |
| CTTAGTCC | 0.37 |
| CAACAGGG | -0.202 |
| AGGATTCG | -0.0455 |
| CGTTCACA | 0.0136 |
| TAGCCGCA | -0.0712 |
| CGACTCAA | 0.474 |
| AGTAAGAT | 0.0659 |
| GGGGAGAC | -0.0271 |
| CCAGACTA | 0.208 |
| CTCTTGCA | 0.00318 |

| Sequence | PBM E-score |
| --- | --- |
| CGCTATTC | -0.0435 |
| GTAAGTGA | 0.131 |
| GATTCGAA | 0.207 |
| CATAATCA | 0.413 |
| CTCGACTC | 0.34 |
| ATTCTTCC | -0.102 |
| AACGGTGC | -0.101 |
| AATCACCC | 0.426 |
| GATGATGA | 0.256 |
| CTAATTAG | 0.175 |
| CGTGATAA | 0.0558 |
| GAACAGCA | -0.175 |
| CCCCAGGC | -0.41 |
| GCCAGCAA | -0.238 |
| AATCACAC | 0.39 |
| CTTGTGAC | 0.222 |
| CCTAATTA | -0.151 |
| AGTAAAGG | 0.0771 |
| ACTCACAC | 0.364 |
| GGAATTCA | -0.0346 |
| AGCGGAAG | -0.191 |
| AAAGTCAG | 0.323 |
| CACGTGAG | 0.0942 |
| ACTTAGTA | 0.162 |
| AACTAGCA | -0.00106 |
| CCAGAGTA | -0.0992 |

| Sequence | PBM E-score |
| --- | --- |
| TAGAGTGA | 0.171 |
| AGTAATCG | 0.186 |
| AAGACTAG | 0.338 |
| ACAAGTCG | 0.0706 |
| GTGTCGAA | -0.00343 |
| ATTAGTTG | 0.118 |
| CTCAGTCA | 0.436 |
| CACACCCA | 0.0764 |
| TTAGTGAA | 0.178 |
| AGTCGTCA | 0.389 |
| GGCCTACA | -0.0963 |
| ACAGAGTG | 0.0565 |
| ATGTAATC | 0.291 |
| CGACTGCA | 0.253 |
| AAGAGTCG | 0.423 |
| GAGGCCAC | -0.319 |
| AGACTAAG | 0.383 |
| ACGGACCA | -0.125 |
| ACCTCCCT | -0.107 |
| CCGTAGGC | -0.119 |
| GACTATGC | 0.397 |
| AAGGACGA | -0.0247 |
| AGTCACAG | 0.467 |
| CCCATCTA | -0.0727 |
| GATTAACA | 0.367 |
| GATGTGGA | 0.0614 |

| Sequence | PBM E-score |
| --- | --- |
| GGTGACTA | 0.486 |
| ACGTCCGG | -0.217 |
| CATGTCTA | 0.205 |
| AGTGATAT | -0.134 |
| CATGACAA | -0.00212 |
| TGAAGCCA | 0.114 |
| TACTAATA | -0.1 |
| GTGATTCA | 0.474 |
| ACTCCAAT | 0.238 |
| GGGTTTCA | -0.23 |
| ACAGTCAC | 0.405 |
| CCGGAGGC | -0.154 |
| ACTTGACA | 0.0454 |
| AACAACCA | 0.13 |
| AATCAGAG | 0.269 |
| ACACACTG | 0.0265 |
| TATTAACA | 0.0799 |
| AGCCACTC | 0.0575 |
| CACCGTTA | 0.0864 |
| ATTAAGGA | 0.176 |
| CATTTGGA | 0.0626 |
| CGGACTTA | 0.203 |
| AGTGACTC | 0.486 |
| CAAACGCA | -0.0486 |
| GATGAACC | 0.0652 |
| GTACTAAC | 0.128 |

| Sequence | PBM E-score |
| --- | --- |
| CGCTGGTA | -0.0555 |
| CGCGACTC | 0.438 |
| CAATCGAC | 0.0905 |
| AAAGTCAC | 0.411 |
| CCGTAATA | 0.0217 |
| AGTTCCAC | -0.0556 |
| CCCGAGGG | -0.0969 |
| TCGAATAA | -0.00971 |
| ATTCATGC | 0.137 |
| ACCCCAAT | -0.114 |
| TGTCTTAA | -0.0134 |
| CAACGTGC | -0.137 |
| TGAGTCCA | 0.397 |
| AGGACTCG | 0.306 |
| GAAAGTCA | 0.428 |
| GACTAGCA | 0.374 |
| CGTGACTA | 0.486 |
| CAATCACA | 0.346 |
| AAGCATGT | -0.0498 |
| AAGGACCA | -0.026 |
| CAGTACTC | 0.24 |
| CCTCAGCA | -0.202 |
| ACGTGACG | -0.176 |
| ATGATTCA | 0.49 |
| ACCTGCGG | -0.208 |
| GTTATGGA | -0.119 |

| Sequence | PBM E-score |
| --- | --- |
| GCCATTCA | -0.0419 |
| AAACTAAG | 0.175 |
| GGGATTAA | 0.166 |
| AACTCCTA | -0.137 |
| GGGAATGA | 0.0959 |
| ATGGCTCA | 0.422 |
| CGTCGCTC | -0.159 |
| GCTAAAAA | 0.0668 |
| AACCGTAC | -0.0826 |
| ACGCCACT | -0.186 |
| GTGTTCAA | 0.0916 |
| ATAGAGAC | 0.0997 |
| ACTGAGTG | 0.161 |
| CGTGACGC | -0.00579 |
| ACTCAACG | 0.288 |
| CCGTCACA | -0.22 |
| GACTCGAA | 0.396 |
| ACTCATCA | 0.412 |
| GGGCGGCA | -0.406 |
| ACTCATTC | 0.394 |
| AATGAGTG | 0.249 |
| CGTCAGAC | -0.124 |
| CTGATTCA | 0.45 |
| AACTCATA | 0.275 |
| TTGGCCAA | -0.142 |
| AGACGACT | 0.397 |

| Sequence | PBM E-score |
| --- | --- |
| CACGAGTA | 0.0787 |
| AACGAGTC | 0.42 |
| AAACGGTA | 0.0163 |
| GAGAACGA | -0.0613 |
| CATCTCGG | 0.181 |
| AATAGTCC | 0.241 |
| ACACGACT | 0.408 |
| CACTTACC | 0.0118 |
| GACTCCTA | 0.443 |
| CCCACGTC | -0.157 |
| GGTCACAA | 0.0763 |
| CACTCTAC | 0.0903 |
| GGACTCTA | 0.193 |
| GAGCGCGC | -0.194 |
| AACTCTAC | -0.212 |
| AGCATGAT | 0.26 |
| GGATTACA | 0.0898 |
| ATGCCAGA | -0.0495 |
| ACGTCACT | -0.0404 |
| AGGCATTG | -0.171 |
| AGATGATA | 0.0471 |
| CGGGAGAC | 0.106 |
| CATCATTA | 0.161 |
| CAACTCCG | -0.12 |
| GGAAGTCC | 0.0559 |
| GTAGTCCA | 0.262 |

| Sequence | PBM E-score |
| --- | --- |
| ATGACTTG | 0.435 |
| ATGATTGG | 0.286 |
| CTACTCAA | 0.162 |
| CGCTGCTC | -0.243 |
| GGTATCAA | 0.0678 |
| AATCAACG | 0.308 |
| AACTCCAC | -0.115 |
| AAGTACTC | 0.282 |
| ATAGTCAA | 0.402 |
| AGCGACGC | -0.273 |
| ACTGACTG | 0.306 |
| GCGGAACA | 0.0307 |
| ACTGAGTA | 0.28 |
| CACTCCGC | -0.0571 |
| CCGGTGTA | -0.162 |
| GCGCCATA | -0.26 |
| GGATTAAA | 0.205 |
| ACAACGGT | -0.116 |
| CTATAGCC | -0.0342 |
